For eleven compounds, Potency and activity change, negative = inhibition results are on record in PubChem BioAssay (NCATS).

A number with no mark means an inactive call. A call without a number means that no potency is given here. Activity calls are given as the source filed them. Calls come from the whole dose curve; as a rule, active = well fitted inhibition curve with a large enough effect; inconclusive = small, poorly fitted or top-dose-only effect; inactive = flat fitted curve, though single readings scatter.

This assay concerns the target Luciferin 4-monooxygenase (Photinus pyralis) (UniProt P08659). The assay can be described thus: Primary firefly luciferase (FLuc) qHTS assay for identification of artifact compounds. (AID 1845220). Note: nearly all actives have a fitted effect of over 60% in size. As to conditions: purified firefly luciferase, luminescence, 5 min; series mostly up to 54.1 µM. The method in brief: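 Reaction readout was CCD-imaged luminescence, taken 5 min after adding 10 nM purified firefly enzyme to compound-treated wells holding 10 uM luciferin and ATP in pH 7.6 buffer.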
Take `O=C(O)C(O[C@@H]1O[C@H](CO[C@@H]2O[C@H](CO)[C@@H](O)[C@H](O)[C@H]2O)[C@@H](O)[C@H](O)[C@H]1O)c1ccccc1` (stereo partly specified): the Potency entry is “inactive”.
On to `O=C(CC(c1ccccc1)c1ccccc1)N1CCN(C(c2ccccc2)c2ccccc2)CC1`, for which the Potency result was “inactive”.
Turning to `CS(=O)(=O)N(CC(=O)NCC1CC1)c1cc(C(F)(F)F)ccc1Cl`, the Potency entry was “inactive”.
Same read-out and setting: for `CCOc1cc(C(=O)N2CCC(N3CCN(C)CC3)CC2)ccc1Nc1ncc2c(n1)N(C1CCCC1)c1ccccc1C(=O)N2C` the value was “inactive”; for `Cc1cc(C(=O)Nc2cccc(C(=O)Nc3cccc(C(F)(F)F)c3)c2)on1`, “inactive”; for `O=C(CCc1nnc2n(Cc3ccc(Cl)cc3)c(=O)c3ccccc3n12)NCCC1=CCCCC1`, “inactive”.
Still for that read-out and setting: the result for `CC(C)=CCC[C@](C)(O[C@@H]1O[C@H](CO)[C@@H](O)[C@H](O)[C@H]1O)[C@H]1CC[C@]2(C)[C@@H]1[C@H](O)CC1[C@@]3(C)CC[C@H](O)C(C)(C)C3[C@@H](O[C@@H]3O[C@H](CO)[C@@H](O)[C@H](O)[C@H]3O)C[C@]12C` (stereo partly specified) reads “inactive”; that for `CC(C)(C)c1ccc(S(=O)(=O)NCc2ccc(C(=O)Nc3cccnc3)cc2)cc1`, “inactive”.
In the case of `C[C@@H]1C[C@H]2O[C@@H]2/C=C\C=C\C(=O)Cc2c(Cl)c(O)cc(O)c2C(=O)O1`, the activity change, negative = inhibition is -8.64% [at 11.6 µM].
`C=C1CC2C(C)(CCC(=O)O)C(C(C)(C)O)CCC2(C)C2C(=O)OC(C)(C(=O)OC)C(=O)C12C` (stereo unspecified): the Potency result was “inactive”.
`O=C(O)CC1CCC(c2ccc(-c3ccc4nc(C(=O)NCc5ccc(OC(F)(F)F)cc5)cn4c3)cc2)CC1` (stereo unspecified): the Potency result is “inactive”.
